“And” between values parts separate entries of the source, which are not always exact repeats. Equal values may be shown once. The source holds several records for some structures; these can differ, active in one and inactive in another. The source made the active and inactive calls. How the source made its calls: active means hit-call score of the fitted dose curve at least 0.9, where 1 is the maximum; inactive means score below 0.9.
Assay: ATG_TCF_b_cat_CIS: Attagene CIS-FACTORIAL HepG2 Assay for human T-Cell-Factor with beta-catenin (TCF/b-cat) (AID 2282965)
Settings: HepG2 TCF/beta-catenin cis-reporter transcription, actives raise or lower the signal
Protocol: ATG_CIS is a cell-based, multiplexed-readout assay that uses HepG2, a human liver cell line, with measurements taken at 24 hours after chemical dosing in a 24-well plate.ATG_TCF_b_cat_CIS is one of 52 assay component(s) measured or calculated from the ATG_CIS assay. It is designed to make measurements of mRNA induction, a form of inducible reporter, as detected with fluorescence intensity signals by Reverse transcription polymerase chain reaction (RT-PCR) and Capillary electrophoresis technology.Data from the assay component ATG_TCF_b_cat_CIS was analyzed into 1 assay endpoint. This assay endpoint, ATG_TCF_b_cat_CIS, was analyzed with bidirectional fitting relative to DMSO as the negative control and baseline of activity. Using a type of inducible reporter, measures of mRNA for gain or loss-of-signal activity can be used to understand the reporter gene at the transcription factor-level as they relate to the gene TCF7 and TCF7L2 and LEF1 and TCF7L1. Furthermore, this assay endpoint can be referred to as a primary readout, because this assay has produced multiple assay endpoints where this one serves a reporter gene function. To generalize the intended target to other relatable targets, this assay endpoint is annotated to the dna binding intended target family, where the subfamily is HMG box protein.
Human liver HepG2 cells are transiently transfected with multiple reporter transcription units (MRTUs) in 6-well plates using FuGene 6 reagent (Roche; 3 ml FuGene/1 mg DNA). The MRTU constructs are regulated by a cis-regulating element (promoter). […] A major difference between the CIS and TRANS system is that in CIS activities of endogenous TFs are measured, whereas the TRANS assay evaluates changes in activities of exogenous, chimeric NR-Gal4 proteins. […] At the end of 24 hour incubation, total RNA was isolated using TriZol reagent (Invitrogen). The isolated RNA is then reverse-transcribed using oligo(dT) primer and Mo-MLV reverse transcriptase (Invitrogen) with DNAse I (Ambion) treatment for 30 min. The one-tenth of the produced cDNA was amplified by PCR using Taq DNA polymerase (Invitrogen) and two reporter sequence-specific primers. The PCR products were fluorescently labeled by primer extension with 6-arboxyfluorescein (6-FAM) 5'-labeled reporter sequence-specific primer (2 min at 95 C, 20 s at 68 C and 10 min at 72 C) and these products were digested with 5U of HpaI (New England Biolabs) for 2h at 37 C. The fragments were purified using Qiaquick PCR columns (Qiagen), analyzed on an ABI 3130xL genetic analyzer (Applied Biosystems) with peak positions identified by using a set of X-rhodamine (ROX)-labeled MapMarker1000 molecular weight standards (BioVentures). The raw capillary electrophoresis data was processed using Attagraph software (Attagene).

SMILES | outcome | AC50
CCOC(=O)CCCCCCCCC(=O)OCC | inactive | 
CCCCN(CCCC)CCCCCCN(CCCC)CCCC | inactive | 
CC(=O)OC(C)(C)C | inactive | 
N#CCCNCCC#N | inactive | 
O=C(O)CS | inactive | 
CC/C=C\CCOC(=O)C(C)C | inactive | 
CCCCC(CC)COCCO (stereo not given) | inactive | 
CCCCCC(=O)O[C@]1(C(C)=O)CC[C@H]2[C@@H]3CCC4=CC(=O)CC[C@]4(C)[C@H]3CC[C@@]21C | inactive | 
NC(=O)c1cccnc1 | inactive | 
CC(O)CN (stereo not given) | inactive | 
CCCO | inactive | 
C=CCOC(=O)/C=C\C(=O)OCC=C |  | 15.1 µM (active)
CCCCCC1C(=O)CCC1CC(=O)OC (stereo not given) | inactive | 
O=c1cc[nH]cc1 | inactive | 
O=C(O)c1ccc(C(=O)O)c(C(=O)O)c1 | inactive | 
COc1ccc2[nH]cc(CCNC(C)=O)c2c1 | inactive | 
COc1ccc(OC)cc1 | inactive | 
C=C1CC[C@H]2O[C@]2(C)CC[C@@H]2[C@@H]1CC2(C)C | inactive | 
CCCCCCCCCO | inactive | 
CCCCCCCCCCCCCCCCCC(=O)OCCCCCCCCCCCCCC(C)C | inactive | 

SMILES | outcome | AC50
O=C(O)c1ccco1 | inactive | 
COc1ccc(C(C)=O)cc1 | inactive | 
O=S1(=O)CC=CC1 | inactive | 
C=COCC1CCC(COC=C)CC1 (stereo not given) | inactive | 
C#C[C@]1(O)CC[C@H]2[C@@H]3CCc4cc(O)ccc4[C@H]3CC[C@@]21C | inactive | 19.2 µM (active) and 19.8 µM (active)
CC(O)CNCC(C)O (stereo not given) | inactive | 
CCCCN(CCO)CCO | inactive | 
C[N+](C)(C)CCO | inactive | 
CCC(=O)OC/C=C(\C)CCC=C(C)C | inactive | 
NC(=O)c1c(Cl)cccc1Cl | inactive | 
C=CC(C)CCCC(C)(C)O (stereo not given) | inactive | 
CCOCC(C)O (stereo not given) | inactive | 
CC(C)COC(=O)c1ccccc1 | inactive | 
C=CC(C)(CCC=C(C)C)OC(=O)CC (stereo not given) | inactive | 
O=C1CCC(=O)N1 | inactive | 
CC(=O)CCC=C(C)CCC=C(C)C | inactive | 
CC(=O)OCC=C(C)CCC=C(C)CCC=C(C)C |  | 148 µM (active)
c1ccc2scnc2c1 | inactive | 
c1coc(CNc2ncnc3nc[nH]c23)c1 | inactive | 

Source: PubChem BioAssay (EPA / NIEHS)
